Shown are actives, neighbours in structure and some others; about 3.7% of the full set was active somewhere.
tim10-1 inh: tim10-1 yeast growth inhibition; inhibition, % at 20 µM; actives 2.2% (n = 330,000); S. cerevisiae tim10-1 ts strain growth, BacTiter-Glo, 24 h;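 active = inhibition of at least 40%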;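 also: mutant grown at 25 °C; 0% = DMSO wells with yeast and 100% = wells holding no yeast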
TIM10 inh: TIM10 yeast growth inhibition | inhibition, % at 10 µM | actives 1.4% (n = 330,000) | S. cerevisiae TIM10 strain growth, BacTiter-Glo luminescence, 24 h | AID 463195;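 active = inhibition of 40% or more at the single tested concentration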;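 also: wild-type TIM10 isogenic control strain grown at permissive 25 °C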
NALP3 yeast inh: NALP3 inhibition in yeast; AID 2825; inhibition, % at 10 µM; Yeast reconstituted NLRP3/ASC/caspase-1, beta-gal luminescence, 24 h; actives 0.39% (n = 330,000);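 active = inhibition of 50% or more; inactive = inhibition below 50%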;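 also: plate controls were induced DMSO wells for no effect and uninduced yeast grown without galactose for full effect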
tim23-1 inh: inhibits growth of tim23-1 mutant yeast; S. cerevisiae tim23-1 growth, BacTiter-Glo luminescence, 24 h; inhibition, % at 20 µM; actives 1.3% (n = 330,000); AID 463212;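 active = growth inhibition of the mutant yeast at or above 50%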;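 also: temperature-sensitive mutant grown at 25 °C; plate controls were DMSO-treated mutant yeast for no effect and medium wells lacking yeast for full effect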
PfHsp90 yeast 2: inhibits growth of yeast expressing Plasmodium falciparum Hsp90 | AID 504621 | inhibition, % at 9.4 µM | actives 0.32% (n = 310,000) | S. cerevisiae expressing PfHsp90, BacTiter-Glo ATP, 48 h; yeast lacking PDR1 and PDR3 efflux regulators;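 active = every replicate shows inhibition above about 80%, whatever the replicate mean, limit read from the data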;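 also: 0% = DMSO neutral controls and 100% = 20 µM radicicol positive controls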
tim23-1 confirm: tim23-1 yeast growth inhibition, confirmed. shares compounds with tim23-1 inh. actives 83% (n = 4,400). AID 463218. S. cerevisiae tim23-1 growth, BacTiter-Glo luminescence, 24 h. inhibition, % at 20 µM;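 active = inhibition above about 39% in either of two replicate wells at 20 µM, limit read from the data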;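 also: temperature-sensitive tim23-1 mutant grown at 25 °C; 0% = DMSO wells with yeast and 100% = medium wells without yeast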
* hit, by the source's call; x = no result shown.

SMILES	tim10-1 inh	TIM10 inh	NALP3 yeast inh	tim23-1 inh	PfHsp90 yeast 2	tim23-1 confirm
COC(=O)N/N=C/c1ccccc1OCCOc1ccc(OC)cc1	2	-3	2	51*	-19	48*
Cc1nc(NCCc2ccccc2)c2oc3ccccc3c2n1	30	24	7	61*	49	41*
CC(=O)NC(c1ccc2ccccc2c1)c1ccc2cccnc2c1O (stereo not drawn)	18	-28	35	55*	108*	71*
CCCCCCCCCCCCCCCCCCNc1ccn(C2OC(COP(=O)(O)OCC3OC(n4cc(F)c(=O)[nH]c4=O)CC3O)C(O)C2O)c(=O)n1 (stereo not drawn)	x	x	x	x	-96	x
CC(C)CN=Cc1c(O)c([N+](=O)[O-])cc2oc3c(c12)CCCC3	37	40	42	66*	-12	1
CCN(CC(=O)NC1CCS(=O)(=O)C1)c1ccc(S(=O)(=O)N(CC)CC)cc1[N+](=O)[O-] (stereo not drawn)	20	10	14	12	-4	x
CC1=NN(c2ccccc2)C(=O)/C1=C/c1ccc[nH]1	20	22	12	21	-21	x
O=Cc1cn(CCOc2ccccc2F)c2ccccc12	14	5	25	51*	5	38*
COc1ccc(OC)c2nc(-c3ccncc3)ccc12	24	15	31	24	-14	x
Cc1nc2sc(C(c3ccc(Cl)cc3)N3CCOCC3)c(O)n2n1 (stereo not drawn)	-1	1	4	53*	8	8
O=c1c2cc(Br)ccc2nc(-c2ccccc2)n1O	23	10	21	60*	14	50*
N#Cc1ccccc1NC(=O)COC(=O)CN1C(=O)C2CCCCC2C1=O (stereo not drawn)	-22	-8	12	-2	x	x
O=C(O)c1ccc(-c2ccccn2)s1	2	-2	4	8	-11	x
Brc1c(-c2ccccc2)nc2n1Cc1ccccc1-2	5	-27	27	32	-28	x
CCC1(c2ccc(OC)cc2)NC(=O)N(CC(=O)N2CCc3ccccc32)C1=O (stereo not drawn)	-18	-5	7	9	18	x
Nc1c(C(=O)Nc2ccc3c(c2)OCCO3)nnn1Cc1ccccc1Cl	8	-18	34	66*	83*	42*
N#Cc1ccc(CN2CCN(C(=O)c3ccc(S(=O)(=O)N4CCCCCC4)cc3)CC2)cc1	13	12	7	14	-2	x
CCN(C(=O)COC(=O)c1cccnc1SC)c1c(N)n(Cc2ccccc2)c(=O)[nH]c1=O	-3	-8	1	-9	-75	x
Cc1cc(C)c2c(c1)OC(=O)CC2c1ccccc1C (stereo not drawn)	26	-1	x	54*	-30	29
CCOC(=O)c1c(NC(C)=O)sc2c(OCC(O)CNC(C)(C)C)c(Br)ccc12 (stereo not drawn)	19	4	15	-14	-9	x
CCOc1ccc(S(=O)(=O)N2CCCCC2)cc1NS(=O)(=O)c1cccs1	13	16	4	4	7	x
O=S(=O)(N/N=C\C=C\c1ccccc1)c1ccc(Br)cc1	34	18	6	56*	53	42*
Cc1noc(C)c1C(=O)OCC(=O)/C=C1/N(C)c2ccccc2C1(C)C	x	x	x	x	-9	x
O=C(Nc1ccc(F)c([N+](=O)[O-])c1)c1cccs1	-15	8	25	53*	3	49*
c1ccc(N=Nc2cn[nH]c2-c2ccco2)cc1	27	25	34	51*	-48	47*
SMILES	tim10-1 inh	TIM10 inh	NALP3 yeast inh	tim23-1 inh	PfHsp90 yeast 2	tim23-1 confirm
O=C(NC(=S)NC1CCCC1)c1ccccc1	29	9	-2	58*	-21	46*
CCOC(=O)c1cccc(NC(=O)c2cc3ccccc3o2)c1	23	27	35	58*	-1	52*
CCOC(=O)C1=C(N)Oc2cc(O)ccc2C1c1ccccc1 (stereo not drawn)	11	12	14	14	-3	x
CC1=C(C(=O)Nc2cc(C(=O)N3CCC(C)CC3)ccc2C)SCCO1	31	-7	11	16	25	x
O=C(NC(=S)NCCc1ccccc1)c1cccc(Cl)c1	33	32	28	52*	-1	46*
COc1ccccc1NC(=O)c1ccc(NC(=O)CSc2nc(N)cc(=O)[nH]2)cc1	6	7	12	4	-6	x
CC(C)C(=O)N1CCC2(CC1)Oc1ccc(F)cc1C(=O)C21CC(c2cccnc2)=NO1 (stereo not drawn)	3	-12	-3	-9	x	x
O=C(CC12CC3CC(CC(C3)C1)C2)N/N=C/c1ccc([N+](=O)[O-])o1	38	36	16	57*	-20	37
C[C@@]12C(=O)Nc3cc(F)c(F)cc3C(=O)N1[C@H]1c3cc(Cl)ccc3OC[C@@H]1[C@@H]2c1ccccc1	22	23	9	51*	-49	44*
O=C(NCc1ccco1)c1ccccc1F	20	8	8	-1	3	x
COc1ccc(S(N)(=O)=O)cc1C(=O)OCC(=O)N1c2ccccc2NC(=O)C1(C)C	-14	-3	16	94*	0	13
COc1cccc(/C=N/Nc2nccnc2Cl)c1O	39	17	15	67*	20	61*
Cc1ccc(S(=O)(=O)NC23CC4CC(CC(C4)C2)C3)cc1	15	22	21	51*	-50	52*
COc1cccc(C(=O)c2c(-c3ccccc3)ncc3cc(OC)c(OC)cc23)c1	21	-13	x	54*	-4	33
COc1ccccc1NC(=O)c1cccc(NC(=O)c2ccco2)c1	26	17	14	57*	-78	45*
NC(=S)N/N=C/c1coc2cc(Br)ccc2c1=O	28	32	5	58*	-13	58*
Cn1cccc1C(=O)OCC(=O)N1CCN(c2ccccc2)CC1	-13	-17	8	-10	x	x
Oc1ccccc1-c1cc(-c2ccco2)[nH]n1	-4	13	13	36	-8	x
CN(C)c1c2ccccc2nc2c(F)c(F)c(F)c(F)c12	18	19	-7	64*	28	67*
COc1ccc(CNC(=S)Nc2ccc(OC)cc2)cc1	8	5	5	5	-7	x
Nc1c(-c2ccccc2)cnn1-c1ccccc1	-21	-25	15	9	10	x
COc1ccc(N=CC2=C(Nc3ccc(OC)cc3)c3c(C)nn(-c4ccccn4)c3CC2)cc1	20	17	35	51*	x	52*
CCOC(=O)c1ccccc1NC(=O)C1CC(=O)N(C2CCCC2)C1 (stereo not drawn)	x	x	x	x	-1	x
CS(=O)(=O)N1CCN(c2ccccc2NC(=O)c2ccc(-c3ccc(Cl)cc3Cl)o2)CC1	15	15	23	-3	-13	x

Bioassay records as filed in PubChem BioAssay.
